High-throughput results from PubChem.
An excerpt weighted towards active compounds, which were near 10% of everything screened.
Pf growth 96h – P. falciparum growth inhibition at 96 hour, primary screen for plastid delayed-death inhibitors; 6.9% of 320,000 active; P. falciparum luciferase reporter growth, 96 h; Potency, µM (highest dose often 28.7 µM), hits mostly inhibitors; active means well fitted inhibition curve with a large enough effect; inconclusive means small, poorly fitted or top-dose-only effect, or another doubt; inactive means no such curve, though single readings can be large or run the other way
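Infected RBCs, 2% Hct / 0.05% parasitemia final; luciferase-reporter P. falciparum; cpd 96 h, 37 C, 5% CO2; luciferase detection reagent; luminescence.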
NS1 inh – inhibitors of influenza NS1 protein function; Potency, µM (top dose mostly 46.1 µM); 0.4% of 270,000 active; further: actives are rising curves; nearly all actives have a fitted effect of over 50% in size
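OD600 was taken as the measure of yeast growth restored by compound in an NS1-expressing S. cerevisiae strain. Cells had been washed out of glucose medium and diluted 1:100 into galactose -URA medium, pH 6.0.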
SARS PLpro yeast – SARS-CoV PLP inhibition in yeast. S. cerevisiae expressing SARS-CoV PLpro, growth rescue. Potency, µM (series often up to 32.9 µM), most hits filed as activators. 0.19% of 330,000 active. AID 485353; further: nearly all actives have a fitted effect of over 55% in size
Pf growth 48h – P. falciparum growth inhibition at 48 hours (one generation); Potency, µM (highest dose often 28.7 µM), hits mostly inhibitors; 5.9% of 310,000 active; P. falciparum luciferase growth in erythrocytes, 48 h; active means well fitted inhibition curve with a large enough effect; inconclusive means small, poorly fitted or top-dose-only effect, or another doubt; inactive means no such curve, though single readings can be large or run the other way
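Read-out is firefly luciferase luminescence from an integrated reporter in P. falciparum, so falling signal marks reduced parasite growth. Infected erythrocytes were at 2% hematocrit and 0.1% parasitemia (final) in Albumax-supplemented RPMI 1640.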
Numbers stand for hits; 0 = inactive; ? = inconclusive; - = no result given; ! = not confirmed by another sample. Unless noted, the call rests on the fitted dose curve.

SMILES	Pf growth 96h	NS1 inh	SARS PLpro yeast	Pf growth 48h
CCc1ccc(N2CC(C)Cn3c2nc2c3c(=O)[nH]c(=O)n2C)cc1 (stereo not drawn)	2.94µM	0	0	7.38µM
Cc1nc2cc(-c3ccccc3)nn2c(C)c1CCC(=O)NCc1ccco1	?	0	0	-
Cc1ccc(-c2csc(Nc3ccccc3)[n+]2CCc2ccccc2)cc1	2.08µM	-	0	11.7µM
CCCn1c(C(C)Nc2nc(-c3ccc(C)cc3)cs2)nc2cc(Cl)c(Cl)cc21 (stereo not drawn)	?	0	0	0
Cc1ccc(C(=O)Nc2ccc(F)cc2)cc1NC1=NC2CS(=O)(=O)CC2S1 (stereo not drawn)	9.28µM	0	0	0
O=C(COc1ccc(Cl)cc1)NCCS(=O)(=O)N1CCN(c2ccccc2F)CC1	0	0	0	0
CC(Oc1ccccc1F)C(=O)NC1CCS(=O)(=O)C1 (stereo not drawn)	0	0	0	0
O=C(c1ccco1)N(Cc1ccc2c(c1)OCO2)Cc1cc2cc3c(cc2[nH]c1=O)OCO3	12µM	0	0	0
N#CCCN(CCC#N)S(=O)(=O)c1ccc(C(=O)Nc2nc(-c3ccccc3)c(C(=O)c3ccccc3)s2)cc1	0	0	0	0
Cc1cc(NC(=O)CSc2nc(=O)n(CCCN(C)C)c3c2CCCC3)no1	0	-	0	?
CCOC(=O)c1[nH]c2c(c1C)C(=O)CC(c1ccc(OCC)c(OC)c1)C2 (stereo not drawn)	0	0	0	-
C[C@H]1CN([C@@H](C)CO)C(=O)c2cccc(NC(=O)C3CC3)c2O[C@H]1CN(C)Cc1ccncc1	-	-	0	-
CC(NCc1ccccc1)c1ccccc1O (stereo not drawn)	10µM	0	0	1.7µM
CCOc1cccc(=O)c2c(C)n(CC(=O)c3ccccc3)c(C)c12	0	0	0	8.3µM
Cc1ccc(C)c(N(C)S(=O)(=O)c2ccc3[nH]cc(C(=O)NCCN4CCOCC4)c(=O)c3c2)c1	-	0	0	?
COc1ccc(-n2ncc3c(=O)n(Cc4c(F)cccc4Cl)cnc32)cc1	0	0	0	0
CCC(C)(C)NC(=O)C(c1ccncc1)N(Cc1cccs1)C(=O)Cn1nnc2ccccc21 (stereo not drawn)	11.7µM	0	0	?
O=C(c1nc(-c2ccccc2)n(-c2ccccc2)n1)N1CCN(S(=O)(=O)c2ccccc2)CC1	-	0	0	9.3µM
COC(=O)c1ccc(NC(=O)CNCc2ccncc2)cc1	0	0	0	0
CC(C)NC(=S)N(CCc1ccncc1)C(C)C	1.3µM	-	0	0
CCOC(=O)c1c(-c2ccccc2)csc1NC(=O)CSc1nncs1	?	0	0	9.3µM
CCOc1ccc(N(CC(=O)NCc2ccco2)S(=O)(=O)c2ccc(OC)c(OC)c2)cc1	0	0	0	11.7µM
CC(Sc1nc(N)cc(N)n1)C(=O)NCCC1=CCCCC1 (stereo not drawn)	0	-	0	0
COc1cccc(Nc2nc(CN3CCOCC3)nc3sc4c(c23)CCCC4)c1	?	0	0	15µM
O=C(OCC(=O)N1CCOCC1)c1ccc2ccccc2c1O	0	-	0	0
SMILES	Pf growth 96h	NS1 inh	SARS PLpro yeast	Pf growth 48h
S=C(Nc1ccc(Oc2ccccc2)cc1)N1CCOCC1	1.2µM	0	0	0
CCCCCc1ccc(-c2cn(CC3CCCCC3)nn2)cc1	12µM	?	0	0
COc1ccc(NC(=O)c2ccc(NC3=NC4CS(=O)(=O)CC4S3)cc2)cc1 (stereo not drawn)	10.4µM	0	0	0
CCN(CC)CCCN(C(=O)c1ccc(OC)cc1)c1nc(-c2ccc(OC)cc2)cs1	0	0	0	1.3µM
Cc1ccc(OCCCNCCO)c(Br)c1	?	0	0	-
COc1ccccc1NC(=O)c1ccc(-n2ccnc2)c([N+](=O)[O-])c1	?	0	0	?
Cc1ccccc1NC(=O)c1cc2ccccc2o1	10µM	0	0	0
COc1ccc(-c2[nH]ncc2-c2ccc(Cl)cc2)c(O)c1	4.15µM	0	-	11.7µM
N=C(N)SCC(=O)O	-	0	-	-
COc1ccc(-c2cc(C(=O)N3CCN(c4cccc(C)c4C)CC3)c3ccccc3n2)cc1OC	10µM	-	0	9.3µM
CN(CC(=O)Nc1ccc(N2CCOCC2)cc1)Cc1cc(=O)n2ccsc2n1	0	-	0	?
COc1cc(OC)cc(C(=O)NNC(=O)CCNC(=O)c2ccc(Br)cc2)c1	-	-	0	-
O=C(c1ccc(COc2ccccc2Cl)o1)N1CCCC1	?	0	0	0
Cc1cc(C)cc(OCC(=O)Nc2ccc(N3CCN(C(=O)c4ccco4)CC3)cc2)c1	?	0	0	?
CCc1ccc(S(=O)(=O)N2c3ccc(C)cc3C3CN(C)CCC32)cc1 (stereo not drawn)	?	-	0	10µM
CCN(CC)CC(O)COc1ccccc1C(=O)CCc1ccccc1 (stereo not drawn)	-	0	0	1.47µM
COc1ccc(Cl)cc1NC(=O)CN(C)CC(=O)NC(C)c1ccccc1 (stereo not drawn)	0	0	0	10µM
C(=N\c1nc2ccccc2[nH]1)/c1cccs1	10µM	0	0	0
CCc1noc(C)c1C(=O)Nc1nc(-c2cc(OC)ccc2OC)cs1	?	-	0	?
Cn1c(SCC(=O)NC2CCCC2)nnc1-c1ccco1	0	0	0	0
O=C(Nc1nc(-c2ccc(Cl)s2)cs1)c1ccncc1	10.4µM	0	0	0
Cc1ccc(-c2c[n+](CC(=O)N3c4ccccc4Sc4ccccc43)c3n2CCC3)cc1	?	0	0	3.7µM
CCCCSc1nc2sc3c(c2c(=O)n1-c1ccccc1)CCN(C)C3	4.1µM	0	0	5.2µM
Cc1cc2c(s1)c1c(C)nn(Cc3ccc(F)cc3)c(=O)c1n2C	0	-	0	0
COc1ccc(S(=O)(=O)NNC(=O)Nc2ccc(C)cc2C)c(OC)c1	0	0	0	0
SMILES	Pf growth 96h	NS1 inh	SARS PLpro yeast	Pf growth 48h
COc1ccc(CNC(=O)C2CCN(c3nc(-c4ccccc4)nc4c3CCC4)CC2)cc1	?	0	0	1.85µM
COc1ccc(C)cc1S(=O)(=O)N1CCN(C(=O)c2ncoc2-c2cccc(F)c2)CC1	0.66µM	0	0	0
Cc1cccc(N2CCN(C(=O)c3c(-c4ccccc4)noc3C)CC2)c1C	10µM	0	0	?
COc1ccc(NC(=O)COC(=O)CCc2ccc(S(=O)(=O)N3CCOCC3)cc2)cc1Cl	-	-	0	-
CCOc1ccc(-c2csc(NC(=O)c3ccc(S(=O)(=O)N4CCc5ccccc5C4)cc3)n2)cc1	0	0	0	0
Cc1cccn2c(=O)c3cc(C(=O)NCC4CCCO4)c(=N)n(CC4CCCO4)c3nc12 (stereo not drawn)	0	0	0	0
COC(=O)c1ccc2c(=O)n(CCCN3CCCC3=O)c(=S)[nH]c2c1	0	0	0	12µM
CC(C)c1ccc(/C=N/NC(=O)CCNC(=O)c2ccccc2)cc1	0	0	0	0
COc1ccc(S(=O)(=O)N2CCC(C(=O)NC(c3nc4ccccc4[nH]3)C(C)C)CC2)cc1 (stereo not drawn)	?	-	0	10.4µM
C1=C2C[N+]3(CCCC3)CC2Cc2ccc3ccccc3c21 (stereo not drawn)	0.74µM	0	0	-
CCN(c1ccccc1)S(=O)(=O)c1ccc2[nH]cc(C(=O)NCCOC)c(=O)c2c1	0	0	0	?
